Results taken from PubChem BioAssay (Tox21).
Records with an inconclusive call do not appear. A call without a number means that no potency is given here. Calls of active or inactive are those of the source. Calls follow the shape of the dose curve; as a rule, active = well fitted cell-killing curve with a large enough effect in the repeat runs; inconclusive = weak or mixed curves, or effect the other way; inactive = no such curve, though single readings can be large or run the other way. Residues, ends and D or L forms follow the SMILES beside them.

Test: qHTS assay to identify small molecule antagonists of the progesterone receptor (PR) signaling pathway - cell viability counter screen (AID 1346798); also: nearly all actives have a fitted effect of over 50% in size
Conditions: PR-UAS-bla HEK293T viability, CellTiter-Glo luminescence, 16 h; series mostly up to 92.4 µM; activity change, negative = cytotoxicity: at the top concentration
Excerpt: National Center for Advancing Translational Sciences [NCATS]
NIH Chemical Genomics Center [NCGC]
U.S. Environmental Protection Agency [EPA]
National Institutes of Environmental Health Sciences [NIEHS]
National Toxicology Program [NTP]
U.S. Food and Drug Administration [FDA]
Progesterone receptor (PR), a nuclear hormone receptor, plays an important role in development, metabolic homeostasis and reproduction. It is activated by the steroid hormone progesterone. Endocrine disrupting chemicals (EDCs) and their interactions with steroid hormone receptors like PR causes disruption of normal endocrine function. To identify the compounds that inhibit PR signaling, a PR-UAS-bla GripTite cell line i.e. PR-UAS-bla HEK293T (Invitrogen, Carlsbad, CA, USA) containing a beta-lactamase reporter gene under the control of an UAS response element was used to screen Tox21 10K compound library. The cytotoxicity of the Tox21 compound library against the PR-bla cell line was tested in parallel by measuring the cell viability using CellTiter-Glo assay in the same wells.
Tox21 Assay Protocol Summary:
PR-UAS-bla HEK293T cells were dispensed at 3,000 cells/4 uL of assay medium containing 2% charcoal stripped FBS per well into black wall/clear-bottom 1536-well plates using a Multidrop Combi (ThermoFisher Scientific, Waltham, MA) dispenser. After the assay plates were incubated at a 37C and 5% CO2 for 4 hr, 23 nL of compounds dissolved in DMSO, positive controls or DMSO only was transferred to the assay plate by a Pintool station (Kalypsys, San Diego, CA), followed by addition of 1 uL of R5020 in assay medium using a Flying Reagent Dispenser (FRD, Aurora Discovery, San Diego, CA). The plates were incubated at 37C and 5% CO2 for 16 hr. Then 1 uL of LiveBLAzer B/G FRET substrate was added using a Flying Reagent Dispenser, the plates were incubated at room temperature for 2 hours, and fluorescence intensity was measured by an Envision plate reader (PerkinElmer, Shelton, CT). For cell viability readout that measures cytotoxicity, 4 uL/well of CellTiter-Glo reagent was added into the assay plates using a FRD. After 30 min incubation at room temperature, the luminescence intensity in the plates was measured using a ViewLux (PerkinElmer) plate reader.

| SMILES | Potency | activity change, negative = cytotoxicity |
| --- | --- | --- |
| O=C(O)/C=C\C(=O)O | inactive |  |
| O=C(O)C(=O)O | inactive |  |
| Cc1ccc(S(=O)(=O)NC(=O)NN2CCCCCC2)cc1 | inactive |  |
| CC(O)CN(CCN(CC(C)O)CC(C)O)CC(C)O (stereo not given) | inactive |  |
| CC(C)[C@@H]1CC[C@@H](C)C[C@H]1O | inactive |  |
| O=C1NC(=O)c2ccccc21 | inactive |  |
| Cc1ccc(O)cc1 | inactive |  |
| C[C@]12C=CC(=O)C=C1CC[C@@H]1[C@@H]2[C@@H](O)C[C@@]2(C)[C@H]1CC[C@]2(O)C(=O)CO | inactive |  |
| NC(=O)c1ccccc1O | inactive |  |
| CCCCCCCCCCCCCCCC(=O)O | inactive |  |
| CC(=O)NS(=O)(=O)c1ccc(N)cc1 | inactive |  |
| CC(O)C(=O)O (stereo not given) | inactive |  |
| O=c1ccc2ccccc2o1 | inactive |  |
| NC(=O)c1cnccn1 | inactive |  |
| O=NO | inactive |  |
| O=C(O)c1[nH]n(-c2ccc(S(=O)(=O)O)cc2)c(=O)c1N=Nc1ccc(S(=O)(=O)O)cc1 | inactive |  |
| CCCN(CCC)S(=O)(=O)c1ccc(C(=O)O)cc1 | inactive |  |
| Cc1ccc(C)c(OCCCC(C)(C)C(=O)O)c1 | inactive |  |
| OC(Cn1cncn1)(Cn1cncn1)c1ccc(F)cc1F | inactive |  |
| CCC1(c2ccccc2)C(=O)NCNC1=O | inactive |  |

| SMILES | Potency | activity change, negative = cytotoxicity |
| --- | --- | --- |
| NC(=O)NC1NC(=O)NC1=O (stereo not given) | inactive |  |
| N=C(N)c1ccc(OCCCCCOc2ccc(C(=N)N)cc2)cc1 | inactive |  |
| NC(N)=O | inactive |  |
| Nc1ccc(C(=O)O)cc1 | inactive |  |
| Cn1c(=O)c2[nH]cnc2n(C)c1=O | inactive |  |
| CC(=O)Nc1nnc(S(N)(=O)=O)s1 | inactive |  |
| COC(=O)[C@H](Cc1ccccc1)NC(=O)[C@@H](N)CC(=O)O (H-Asp-Phe-OMe) | inactive |  |
| O=C(O)CCCCCCCC(=O)O | inactive |  |
| CC1(C)[C@@H]2CC[C@@]1(C)C(=O)C2 | inactive |  |
| Cc1cc(=O)n(-c2ccccc2)n1C | inactive |  |
| CCCCC(CC)COC(=O)/C=C/c1ccc(OC)cc1 (stereo not given) | inactive |  |
| O=C(c1ccccc1)c1ccccc1 | inactive |  |
| O=C(c1ccccc1)C(O)c1ccccc1 (stereo not given) | inactive |  |
| COc1ccc2[nH]cc(CCNC(C)=O)c2c1 | inactive |  |
| NS(=O)(=O)c1cc(C(=O)O)c(NCc2ccco2)cc1Cl | inactive |  |
| CCCCC1C(=O)N(c2ccccc2)N(c2ccccc2)C1=O | inactive |  |
| CNC[C@H](O)c1cccc(O)c1 | inactive |  |
| O=C(O)c1cc(N=Nc2ccc(S(=O)(=O)Nc3ccccn3)cc2)ccc1O |  | 18.5% (inactive) |
| CC(=O)OCC(COC(C)=O)OC(C)=O | inactive |  |
| CC(C)(Oc1ccc(C2CC2(Cl)Cl)cc1)C(=O)O (stereo not given) | inactive |  |
